# Source: PubChem BioAssay (several laboratories)
# Shown are actives, neighbours in structure and some others; about 0.5% of the full set was active somewhere.
# AddAB inh: less growth of phage-infected E. coli with AddAB | 0.29% of 330,000 active | AID 435030 | inhibition, % at 11.9 µM | E. coli expressing H. pylori AddAB, absorbance growth; in the data active = inhibition above about 12%
# Tat transport: E. coli Tat transport inhibition. 0.036% of 340,000 active. inhibition, % at 10 µM. E. coli MC4100 TorA-mCherry Tat export, fluorescence. AID 488895;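 active = mean replicate inhibition at least 50% and at least half of replicates individually reaching 50%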;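 also: exported cargo escapes ClpAP degradation while cytoplasmic cargo is degraded and loses fluorescence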
# E coli growth-1: reduces bacterial viability in AddAB counter-screen; inhibition, % at 11.9 µM; E. coli V3065 growth, OD600 absorbance, 18 h; 0.27% of 330,000 active;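 active = inhibition above the campaign's mean inhibition across all tested compounds plus 3 SD, cut at about 9.9% in these data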;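 also: uninfected addAB+ strain grown without phage in ampicillin broth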
# E coli growth-2: blocks Escherichia coli growth; AID 1053175; OD600 absorbance (no concentration beside the values); OD600, 23 h; hits give low values; 0.21% of 330,000 active;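 active = OD600 absorbance below the run mean of sample wells minus 3.6 SD, in any replicate, cut at about 0.56 in these data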
# phage Ecoli inh: E. coli growth loss with phage present. growth absorbance. inhibition, % at 11.9 µM. 0.26% of 360,000 active. AID 651602; in the data active = inhibition above about 11%
# AddAB confirm: growth loss of T4-infected E. coli expressing H. pylori AddAB, confirmed; E. coli V3065 expressing H. pylori AddAB, T4 phage, OD; T4 phage with gene 2 nonsense mutations; inhibition, % at 11.9 µM; 64% of 880 active; shares compounds with AddAB inh;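 active = mean inhibition above a set limit taken from the earlier primary screen, cut at about 13% in these data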;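 also: higher means less bacterial growth since AddAB block lets phage replicate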
# RecBCD counter: reduces growth of phage-infected RecBCD+ E. coli, AddAB inhibitor counter-screen. E. coli V66 + mutant T4 phage, OD growth. AID 488955. 73% of 880 active. inhibition, % at 11.9 µM. shares compounds with AddAB inh;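 active = mean inhibition above the mean of solvent-only control wells plus 3 SD, cut at about 4% in these data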;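 also: optical density read after an 18 h incubation at 37 °C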
# Bact viability: counter-screen: bacterial growth inhibition. bacterial viability, absorbance (AddAB counterscreen). shares compounds with AddAB inh. 35% of 880 active. AID 488956. inhibition, % at 11.9 µM; in the data active = inhibition above about 25%
# Numbers stand for hits; i = inactive; nt = no result shown.
SMILES,AddAB inh,Tat transport,E coli growth-1,E coli growth-2,phage Ecoli inh,AddAB confirm,RecBCD counter,Bact viability
CC(C)CCN(C)C1CCN(C(=O)Nc2c(F)cccc2F)CC1,28,i,i,i,i,i,i,i
CC(C)(C)CC(=O)Nc1nnc(C(F)(F)F)s1,i,i,i,i,i,nt,nt,nt
O=[N+]([O-])c1ccc(N/N=C/c2ccc[nH]2)cc1,12.3,i,i,nt,i,12.8,i,i
CC(C)(C)Nc1nc(Cl)nc(Nc2ccccc2)n1,i,i,i,i,i,nt,nt,nt
Cc1cccnc1NC(=O)c1ccc([N+](=O)[O-])o1,92.1,i,24.4,i,12.2,90.8,11.7,i
O=C1Nc2ccc(Br)cc2C1(O)c1ccccc1 (stereo unspecified),i,i,i,i,i,nt,nt,nt
O=C(CC=NOCc1ccc(Cl)cc1Cl)Nc1ccccc1,nt,nt,nt,i,nt,nt,nt,nt
O=C(O)c1ccnc(Cl)c1,i,i,i,i,i,nt,nt,nt
COc1cc(C=CC(=O)O)cc(S(=O)(=O)Nc2ccccc2SC)c1OC,nt,nt,nt,i,nt,nt,nt,nt
COc1ccc(C=NNC(=O)CCSc2nc3ccccc3s2)cc1,nt,nt,nt,i,nt,nt,nt,nt
O=c1c2ccccc2[nH]c2ccccc12,14,i,i,i,i,i,4.8,i
O=C(N/N=C\c1cccc(F)c1)c1ccc(Cn2cc(Br)c([N+](=O)[O-])n2)o1,27,i,19,nt,i,54,7.7,41
O=C(Nc1ccc(Cl)cc1)ON=C1CCCC1,23,i,i,i,i,i,i,i
COC(=O)[C@]1(CC(C)C)NC(c2ccc(-c3ccc4c(c3)OCO4)cc2)C2C(=O)N(C)C(=O)C21 (stereo partly specified),nt,nt,nt,i,nt,nt,nt,nt
CC(NC(=O)c1[nH]cnc1C(=O)Nc1ccc(CNC(=O)OC(C)(C)C)cc1)C(=O)OC(C)(C)C (stereo unspecified),nt,nt,nt,i,nt,nt,nt,nt
CCN1CCN(C2=C(NS(=O)(=O)c3ccc(Br)cc3)C(=O)c3ccccc3C2=O)CC1,14.0,i,10.9,i,i,i,i,i
COc1ccc(OC)c(-c2c3cc(O)c(=O)cc-3oc3cc(O)c(O)cc23)c1,14,i,i,nt,nt,i,i,i
O=c1[nH]c(=S)ccn1C1OC(CO)C(O)C1O (stereo unspecified),12.4,i,i,i,i,i,i,i
Cc1cc(Cl)ccc1OCCCC(=O)NNC(=O)c1ccccc1O,17,i,i,i,i,i,8.7,i
O=C(c1ccc([N+](=O)[O-])o1)N1CCOCC1,17,i,11,i,i,64,8.5,i
S=c1[nH]nc(-c2cc(-c3ccccc3)n[nH]2)n1N=Cc1ccccc1,nt,nt,nt,i,nt,nt,nt,nt
CC1=C(C(=O)OCC2CCCO2)C(c2coc3ccc(C)cc3c2=O)C2=C(CCCC2=O)N1 (stereo unspecified),99,i,91,i,i,i,i,i
C(/C=C/c1ccco1)=Nn1cnnc1,nt,nt,nt,i,nt,nt,nt,nt
COc1ccc(-c2oc3ccccc3c(=O)c2OCC(=O)O)cc1,i,i,i,i,i,nt,nt,nt
Cc1ccnc2c1ccc1c(C)ccnc12,38.7,i,36.8,0.277,nt,69.6,24.6,i
SMILES,AddAB inh,Tat transport,E coli growth-1,E coli growth-2,phage Ecoli inh,AddAB confirm,RecBCD counter,Bact viability
COc1cc(/C=N\NC(=O)c2ccc(Cn3cc(Br)c([N+](=O)[O-])n3)o2)cc(OC)c1O,44,i,23,nt,i,52,5.6,39
COc1ccc(C=NNc2cc(C)nc(N3CCOCC3)n2)cc1OC,nt,nt,nt,i,nt,nt,nt,nt
COc1ccc(CNC(=O)C2CCN(S(=O)(=O)c3cccc4cccnc34)CC2)cc1,13.5,i,i,i,i,i,i,i
CC(CN1C2=NCC(C)N2CC1Cc1ccc(O)cc1)NC(=O)CCC1CCCCC1 (stereo unspecified),nt,nt,nt,i,nt,nt,nt,nt
COc1ccc(NC(=O)Cn2cc(C(C)=O)c3ccccc32)cc1,16,i,14,i,i,i,12,i
O=C(Nc1ccccc1Cl)c1ccc([N+](=O)[O-])o1,31.3,i,23.9,i,i,92.2,10.4,28.9
CCOC1OC(C(=O)NCc2ccccc2)=CC(c2ccc(Br)cc2)C1CCCO (stereo unspecified),nt,nt,nt,i,nt,nt,nt,nt
CC1=NN(C(N)=S)C(=O)C1N=Nc1c(Br)cc(Br)cc1Br (stereo unspecified),14,i,14,nt,i,26,13,26
CCCCCCC(=O)O,i,i,i,i,i,nt,nt,nt
CCCCCOCC1CC(CC(C)=NNC(N)=S)C(=O)O1 (stereo unspecified),nt,nt,nt,i,nt,nt,nt,nt
CCCC(=O)NCCCCNC(=O)CCC,i,i,i,i,i,nt,nt,nt
C=CCn1c(SCC(=O)NC2CCCC2)nnc1-c1ccccn1,i,i,i,i,i,nt,nt,nt
O=C(N/N=C\c1ccc(F)cc1)c1ccc(Cn2cc(Br)c([N+](=O)[O-])n2)o1,36,i,33,nt,i,54,5.8,38
CCCCNC(=S)N(C)N=Cc1sc(N2CCCCC2)nc1-c1cccs1,nt,nt,nt,i,nt,nt,nt,nt
CC1CCN(c2ccc(/C=N\Nc3nncn3N)cc2[N+](=O)[O-])CC1,14.5,i,i,nt,i,i,i,i
NCCC(=O)NCCc1cnc[nH]1,i,i,i,i,i,nt,nt,nt
Oc1ccc(C=NNC(=S)Nc2cccnc2)cc1,nt,nt,nt,i,nt,nt,nt,nt
COC(=O)CC=N/N=C1/NC(=O)/C(=C/C(=O)O)S1,nt,nt,nt,i,nt,nt,nt,nt
O=C(N/N=C\c1ccc2c(c1)OCO2)c1ccc(Cn2cc(Br)c([N+](=O)[O-])n2)o1,23,i,20,nt,i,i,i,i
Cc1occc1C(=O)N/N=C/c1c(O)ccc2ccccc12,17,i,14,nt,i,17,16,i
O=C(O)CCCCCn1c(SCC(=O)c2ccc(O)c(O)c2)nc2ccsc2c1=O,i,i,i,i,i,nt,nt,nt
CC(=NNC(=O)CNc1ccc(F)cc1)c1cc2ccccc2o1,nt,nt,nt,i,nt,nt,nt,nt
Cc1ccccc1NC(=O)c1ccc([N+](=O)[O-])o1,24.2,i,11.1,i,i,30.8,6.7,i
CCCN1C(=O)C(=NOCC(=O)NC23CC4CC(CC(C4)C2)C3)c2ccccc21,nt,nt,nt,i,nt,nt,nt,nt
Cc1onc(-c2ccccc2Cl)c1C(=O)NN=C(N)COc1ccc(Cl)cc1,nt,nt,nt,i,nt,nt,nt,nt
CC(C)(C)OC(=O)NCCCCC(NC(=O)c1[nH]cnc1C(=O)NC(Cc1ccccc1)C(=O)OC(C)(C)C)C(=O)OC(C)(C)C (stereo unspecified),nt,nt,nt,i,nt,nt,nt,nt
CCCc1cc(C(=O)Nc2ccccc2SC)no1,98,i,91,i,i,i,i,i
CCn1nnc(NC(=O)c2ccc([N+](=O)[O-])o2)n1,18.8,i,10.8,i,i,61.3,6.5,i
CCOCCn1c(CN(C)Cc2ccccc2)nc2c1c(=O)n(C)c(=O)n2C,100.0,i,100.1,i,i,i,i,i
